Measured values reported in PubChem BioAssay.
Active and inactive are the calls of the source. Unless noted, the rule behind the calls is not given here.

Key:
[1] = compounds binding Alexa647 anti-His antibody – biochemical, small-molecule microarray, 635 nm fluorescence, artefact control for SMM control protein annotation, primary screen (AID 1128); conditions: higher = more signal;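 note: score merges feature fluorescence with signal-to-noise for each printed compound spot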
[2] = tested on: Human papillomavirus type 1a E7 protein (residues 1-88); experiment: HPV1a E7 small-molecule binders, primary screen, biochemical, small-molecule microarray, residues 1-88, 635 nm (AID 1129); conditions: small-molecule microarray binding, fluorescence 635 nm; higher = more signal
[3] = target: Focal adhesion kinase 1 (Homo sapiens) (UniProt Q05397); experiment: PTK2 protein binding on printed compound slides – biochemical, small-molecule microarray, 635/667 nm fluorescence, BSA, DTT, primary screen (AID 1130); conditions: 635 nm fluorescence, higher = more signal;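 note: composite of spot emission at 667 nm and signal to noise over triplicate slides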
[4] = tested on: Fibrinogen (Alexa647-labelled); experiment: Alexa647-fibrinogen binding to printed small molecules – biochemical, small-molecule microarray, 635/667 nm fluorescence, artefact control for SMM control-protein annotation, profiling panel (AID 1131); conditions: fibrinogen-A647 binding fluorescence, higher = more signal;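 note: z-score merges 667 nm fluorescence with per-spot signal-to-noise over triplicate slides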
[5] = target: Follistatin (Homo sapiens) (UniProt P19883); experiment: FST protein binding to printed compounds – biochemical, small-molecule microarray, 635/667 nm fluorescence, primary screen (AID 1132); conditions: 635 nm fluorescence, higher = more signal
[6] = target: Fibroblast growth factor 2 (Homo sapiens) (UniProt P09038); experiment: basic fibroblast growth factor binding to printed compounds – biochemical, small-molecule microarray, 635/667 nm fluorescence, primary screen (AID 1133); conditions: FGF2, fluorescence 635/667, higher = more signal
[7] = JC-1 mitochondrial potential readout, lung cancer cells – cell-based, A549, JC-1 fluorescence, basal, 24 h, 100 nL, profiling panel (AID 1138); conditions: higher = more signal;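 note: A549 lung adenocarcinoma cells under basal conditions with no added stimulus; test concentration not given here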
[8] = tested on: Lefty1; experiment: Lefty1 protein binding to printed compounds – biochemical, small-molecule microarray, 635/667 nm fluorescence, primary screen (AID 1139); conditions: fluorescence 635/667, higher = more signal
[9] = tested on: wheat germ agglutinin (Triticum aestivum), Alexa647-labelled; experiment: Alexa647-WGA lectin binding to printed small molecules – biochemical, small-molecule microarray, 635/667 nm fluorescence, artefact control for SMM control-protein annotation, profiling panel (AID 1140); conditions: WGA-A647 binding, 635 nm fluorescence, higher = more signal;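 note: score merges 667 nm feature emission with signal to noise over triplicate slides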
[10] = target: Luciferin 4-monooxygenase (Photinus pyralis) (UniProt P08659); experiment: inhibition of purified Photinus pyralis luciferase – biochemical, luminescence, purified enzyme, 2006 set, primary screen (AID 1141); conditions: purified firefly luciferase, SteadyGlo luminescence, 30 min; higher = more signal, called active from +8 up or from −8 down;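 note: cell-free assay with purified firefly luciferase at 100 ng per well in PBS; test concentration not given here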
[11] = tested on: Wnt5a (protein binding on small-molecule microarray); experiment: small molecules binding Wnt5a protein – biophysical, small-molecule microarray, 635/667 nm fluorescence, primary screen (AID 1142); conditions: 635 nm fluorescence, higher = more signal;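 note: fluorescence read at 667 nm with signal to noise per printed feature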
[12] = ATP-based viability of Huh7 replicon cells – cell-based, CellTiter-Glo luminescence, basal, 48 h, cytotoxicity control for HCV replication inhibitor project, primary screen (AID 1143); conditions: higher = more signal, called active from +8 up or from −8 down;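 note: Huh7 hepatoma cells carrying a hepatitis C replication reporter with no stimulus; test concentration not given here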
[13] = Pseudomonas biofilm growth suppression – PAO1 strain, BacTiter-Glo luminescence, LB-PBS, primary screen (AID 1144); conditions: P. aeruginosa PAO1 biofilm, 12 h, higher = more signal
[14] = basal CRE-LacZ reporter activity in PC12 – cell-based, unstimulated, primary screen (AID 1145); conditions: no forskolin, luminescence, 4.5 h, higher = more signal, called active from +8 up or from −8 down
[15] = forskolin-driven CRE-LacZ activity in PC12 – cell-based, CRE-LacZ reporter, forskolin-stimulated, primary screen (AID 1146); conditions: luminescence, 4.5 h, higher = more signal, called active from +8 up or from −8 down;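 note: PC12 cells with 6xCRE LacZ reporter stimulated by forskolin 10 µM; beta-galactosidase reporter signal reflecting CREB driven transcription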
[16] = target: Streptavidin (Streptomyces avidinii) (UniProt P22629); experiment: compounds binding control protein streptavidin – biophysical, small-molecule microarray, 635/667 nm fluorescence, artefact control for SMM compound annotation, primary screen (AID 1147); conditions: higher = more signal;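 note: signal reflects streptavidin binding to arrayed compounds as a control protein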
[17] = probe aInhba binding on compound microarray – biochemical, small-molecule microarray, 635/667 nm fluorescence, primary screen (AID 1148); conditions: higher = more signal;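 note: score merges 667nm spot fluorescence with signal-to-noise for antibody binding to printed compounds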
[18] = target: Torsin-1A (Homo sapiens) (UniProt O14656); experiment: TOR1A wild-type binding on microarray – cell lysate, small-molecule microarray, lysate, 635/667 nm, primary screen (AID 1149); conditions: COS7 hTOR1A-WT lysate, 635 nm fluorescence, higher = more signal
[19] = target: Torsin-1A (Homo sapiens) (UniProt O14656); experiment: torsin A mutant lysate binding on microarrays – cell lysate, small-molecule microarray, COS7 lysate, 635/667 nm fluorescence, primary screen (AID 1150); conditions: COS7 hTOR1A mutant lysate, 635 nm fluorescence, higher = more signal;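 note: score pools 667 nm emission and signal to noise measuring lysate protein binding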
[20] = tested on: Sonic hedgehog protein (Shh); experiment: Sonic hedgehog microarray binding compounds – biochemical, small-molecule microarray, 635/667 nm fluorescence, primary screen (AID 1151); conditions: 635 nm fluorescence, higher = more signal;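 note: Shh protein binding to compounds spotted on small-molecule microarray slides; score combines spot fluorescence intensity with signal-to-noise across triplicate slides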

Follistatin (Homo sapiens), sequence (P19883 whole entry, looked up): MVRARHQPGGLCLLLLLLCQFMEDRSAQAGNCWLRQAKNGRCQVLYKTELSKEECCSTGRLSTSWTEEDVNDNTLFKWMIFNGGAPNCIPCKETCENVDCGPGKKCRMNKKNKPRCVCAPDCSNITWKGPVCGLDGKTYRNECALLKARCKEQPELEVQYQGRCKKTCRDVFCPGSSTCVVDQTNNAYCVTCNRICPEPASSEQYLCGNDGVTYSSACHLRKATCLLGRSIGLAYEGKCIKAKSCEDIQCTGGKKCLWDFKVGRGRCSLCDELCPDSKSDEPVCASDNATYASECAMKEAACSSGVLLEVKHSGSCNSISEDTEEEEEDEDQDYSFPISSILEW
Luciferin 4-monooxygenase (Photinus pyralis), sequence (P08659 whole entry, looked up): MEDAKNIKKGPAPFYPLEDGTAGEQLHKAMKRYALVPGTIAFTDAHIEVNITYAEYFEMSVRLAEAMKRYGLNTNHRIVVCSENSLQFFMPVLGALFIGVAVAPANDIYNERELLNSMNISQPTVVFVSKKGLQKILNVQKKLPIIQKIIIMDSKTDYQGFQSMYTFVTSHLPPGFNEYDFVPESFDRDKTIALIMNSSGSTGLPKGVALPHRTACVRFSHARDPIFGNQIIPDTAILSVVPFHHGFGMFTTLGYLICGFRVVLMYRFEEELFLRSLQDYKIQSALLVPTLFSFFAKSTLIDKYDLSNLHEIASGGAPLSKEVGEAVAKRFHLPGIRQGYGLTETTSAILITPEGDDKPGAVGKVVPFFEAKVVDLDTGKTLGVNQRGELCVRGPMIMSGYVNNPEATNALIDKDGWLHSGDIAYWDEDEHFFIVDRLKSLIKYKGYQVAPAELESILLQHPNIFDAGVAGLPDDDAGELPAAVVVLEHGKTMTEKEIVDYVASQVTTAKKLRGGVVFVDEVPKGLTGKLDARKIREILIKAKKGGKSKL
Streptavidin (Streptomyces avidinii), sequence (P22629 whole entry, looked up): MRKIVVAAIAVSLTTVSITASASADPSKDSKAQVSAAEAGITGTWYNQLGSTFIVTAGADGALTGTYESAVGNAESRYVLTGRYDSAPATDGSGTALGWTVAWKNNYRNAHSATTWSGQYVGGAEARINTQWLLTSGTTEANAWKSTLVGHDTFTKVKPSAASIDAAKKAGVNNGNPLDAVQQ
Torsin-1A (Homo sapiens), sequence (O14656 whole entry, looked up): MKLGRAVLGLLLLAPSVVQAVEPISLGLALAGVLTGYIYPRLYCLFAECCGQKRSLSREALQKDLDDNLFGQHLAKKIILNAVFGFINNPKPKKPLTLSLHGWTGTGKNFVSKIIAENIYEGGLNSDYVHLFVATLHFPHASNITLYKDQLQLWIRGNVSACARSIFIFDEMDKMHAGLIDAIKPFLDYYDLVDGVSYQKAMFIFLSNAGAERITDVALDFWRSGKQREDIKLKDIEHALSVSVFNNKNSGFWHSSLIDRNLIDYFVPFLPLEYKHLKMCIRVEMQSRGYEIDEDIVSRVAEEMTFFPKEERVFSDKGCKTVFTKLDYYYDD
Fibroblast growth factor 2 (Homo sapiens), sequence (P09038 whole entry, looked up): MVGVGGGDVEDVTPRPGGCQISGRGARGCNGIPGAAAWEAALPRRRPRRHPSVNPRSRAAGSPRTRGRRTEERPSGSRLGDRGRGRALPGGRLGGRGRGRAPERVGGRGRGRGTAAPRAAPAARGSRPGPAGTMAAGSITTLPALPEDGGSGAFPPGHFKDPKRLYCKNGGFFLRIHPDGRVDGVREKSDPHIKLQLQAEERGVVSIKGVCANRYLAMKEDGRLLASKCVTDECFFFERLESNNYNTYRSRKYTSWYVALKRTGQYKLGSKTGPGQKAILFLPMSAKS
Focal adhesion kinase 1 (Homo sapiens), sequence (Q05397 whole entry, looked up): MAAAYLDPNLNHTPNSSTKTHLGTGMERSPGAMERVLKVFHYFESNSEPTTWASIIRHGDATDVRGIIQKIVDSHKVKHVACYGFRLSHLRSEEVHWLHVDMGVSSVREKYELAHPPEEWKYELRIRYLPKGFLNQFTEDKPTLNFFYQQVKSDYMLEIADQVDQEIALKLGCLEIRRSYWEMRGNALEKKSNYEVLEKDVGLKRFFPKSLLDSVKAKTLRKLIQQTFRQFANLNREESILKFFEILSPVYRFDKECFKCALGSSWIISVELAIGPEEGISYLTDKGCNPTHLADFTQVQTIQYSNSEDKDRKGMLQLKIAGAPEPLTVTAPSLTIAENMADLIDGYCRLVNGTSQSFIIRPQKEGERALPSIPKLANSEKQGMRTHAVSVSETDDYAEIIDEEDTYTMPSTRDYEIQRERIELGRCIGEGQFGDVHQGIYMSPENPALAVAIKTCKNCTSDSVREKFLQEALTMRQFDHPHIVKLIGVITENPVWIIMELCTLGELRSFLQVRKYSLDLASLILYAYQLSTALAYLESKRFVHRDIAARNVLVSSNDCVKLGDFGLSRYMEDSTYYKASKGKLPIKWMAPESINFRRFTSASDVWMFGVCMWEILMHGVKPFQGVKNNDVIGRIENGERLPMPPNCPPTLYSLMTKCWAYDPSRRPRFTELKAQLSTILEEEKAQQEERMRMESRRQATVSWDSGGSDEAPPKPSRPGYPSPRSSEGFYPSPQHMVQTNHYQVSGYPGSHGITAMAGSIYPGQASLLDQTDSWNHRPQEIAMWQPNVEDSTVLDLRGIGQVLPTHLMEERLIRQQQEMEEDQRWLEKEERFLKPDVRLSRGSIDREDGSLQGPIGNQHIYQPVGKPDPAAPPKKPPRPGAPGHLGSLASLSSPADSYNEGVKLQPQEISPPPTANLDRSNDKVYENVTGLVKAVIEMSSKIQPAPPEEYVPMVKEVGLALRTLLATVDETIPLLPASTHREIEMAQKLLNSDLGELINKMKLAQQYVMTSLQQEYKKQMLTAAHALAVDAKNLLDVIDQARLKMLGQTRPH

Compound	composite z-score [1]	composite z-score [2]	composite z-score [3]	composite z-score [4]	composite z-score [5]	composite z-score [6]	z-score [7]	composite z-score [8]	composite z-score [9]	z-score [10]	composite z-score [11]	z-score [12]	z-score [13]	z-score [14]	z-score [15]	composite z-score [16]	composite z-score [17]	composite z-score [18]	composite z-score [19]	composite z-score [20]
CCCCCN1CC=CC23O[C@@H]4C=CCOC(=O)[C@@H]4[C@H]2C(=O)N(CCCO)[C@@H]3C1=O (stereo not given in full)	1.5	0.789	0.532	-1.05	0.105	-0.128	-0.483	0.632	-0.895	-0.0247 (inactive)	-0.465	-2.93 (inactive)	-1.87 (inactive)	-1.85 (inactive)	-0.771 (inactive)	-0.866	-0.208	2.03	2.31	1.25
O=C1N(CCS(=O)(=O)c2ccccc2)Cc2ccccc2[C@H]2OC(c3ccc(OCCCO)cc3)=N[C@@]12CCS(=O)(=O)c1ccccc1	2.44	1.21	0.772	0.561	1.33	1.31	-1.15	-0.0425	1.09	-1.7 (inactive)	1.05	-1.07 (inactive)	-0.447 (inactive)	0.881 (inactive)	-1.33 (inactive)	0.421	0.0831	0.307	-0.0941	0.806
C=CCC(OC(C)=O)[C@@H]1[C@@H](N(Cc2ccc(-c3ccccc3)cc2)C(=O)Cc2ccc(OC)cc2)c2cc(OCCCO)ccc2N1C(=O)c1ccc2ccccc2n1 (stereo not given in full)	0.009	0.0656	0.0569	0.534	0.45	0.635	1.34	0.221	0.22	-0.592 (inactive)	-0.167	-1.53 (inactive)	0.321 (inactive)	0.409 (inactive)	0.677 (inactive)	0.437	-0.0471	-0.0598	0.0615	-0.111
CCOC(=O)C1=CCC(c2ccc([N+](=O)[O-])cc2)N(S(=O)(=O)c2ccc(C)cc2)C1 (stereo not given)	0.711	0.915	0.801	-0.0411	0.261	-0.277	1.15	-0.023	0.44	1.95 (inactive)	0.0898	-3.94 (inactive)	0.203 (inactive)	0.687 (inactive)	0.264 (inactive)	0.653	0.111	0.242	0.103	-0.377
O=C1O[C@H](c2ccccc2)[C@H](c2ccccc2)N2[C@H]1[C@@H](C(=O)N1CCN(c3ncccn3)CC1)[C@]1(C(=O)Nc3ccccc31)[C@H]2c1ccc(OCCO)cc1	1.39	1.19	0.429	-0.206	1.34	1.43	-0.442	1.12	0.0522	0.546 (inactive)	0.505	-5.5 (inactive)	-2.01 (inactive)	-0.528 (inactive)	-0.222 (inactive)	-0.0363	0.0588	1.43	0.36	1.98
CC(C)N1C(=O)c2ccccc2[C@@H](C(=O)NCCCN(C)C)[C@@H]1c1ccc(CO)cc1	0.0674	-0.163	1.13	-0.305	-0.631	-0.521	-0.864	-1.12	0.705	0.571 (inactive)	-0.0882	-0.921 (inactive)	-0.282 (inactive)	-0.116 (inactive)	-0.0135 (inactive)	-0.418	0.0633	-0.0795	-0.0729	-0.589
COCCOC(=O)N1C(=O)[C@@]2(c3ccccc31)[C@H](C(=O)NC[C@H](O)c1ccccc1)[C@H]1C(=O)O[C@H](c3ccccc3)[C@H](c3ccccc3)N1[C@@H]2c1ccc(OCCO)cc1	0.791	1.15	0.367	0.715	1.47	1.77	-0.542	1.58	0.387	0.888 (inactive)	0.788	-3.37 (inactive)	-1.46 (inactive)	-1.83 (inactive)	-0.686 (inactive)	0.168	0.0588	0.646	0.857	2.29
COc1ccc([Si](C)(C)[C@@H]2[C@@H](CC(=O)N(CCO)Cc3ccccc3)O[C@]3(C(=O)N(C)c4ccccc43)[C@H]2C)cc1	1.93	1.17	0.495	0.958	1.44	1.4	0.194	1.45	1.17	0.0071 (inactive)	0.205	-4.28 (inactive)	-0.054 (inactive)	11.9 (active)	1.37 (inactive)	0.92	0.218	0.089	0.152	1.74
COC(=O)[C@@]1(Cc2ccc(OC)cc2)[C@H]2c3cc(C(=O)N(C)C)n(Cc4c(OC)[nH]cc(C)c4=O)c3C[C@H]2CN1C(=O)c1ccccc1	-0.13	0.66	0.66	0.324	0.326	-0.123	0.539	-0.144	0.59	0.151 (inactive)	-0.0522	-0.857 (inactive)	0.0281 (inactive)	-0.185 (inactive)	0.69 (inactive)	-0.0748	0.0882	0.0857	1.16	-1.1
O=C1O[C@H](c2ccccc2)[C@H](c2ccccc2)N2[C@H]1[C@@H](C(=O)Nc1nc3ccccc3s1)[C@]1(C(=O)Nc3ccccc31)[C@H]2c1ccc(O)cc1	0.156	1.24	0.19	0.921	1.32	1.47	-2.12	1.08	0.705	-0.647 (inactive)	0.0365	-1.69 (inactive)	-0.363 (inactive)	0.478 (inactive)	0.757 (inactive)	1.2	-0.0736	-0.0245	0.414	1.51
C=C[C@@H](COC(C)=O)N(Cc1ccc([N+](=O)[O-])cc1)S(=O)(=O)c1ccc(Br)cc1	1.6	1.17	0.079	0.958	0.631	0.54	1.6	0.321	1.09	-1.19 (inactive)	0.191	-1.97 (inactive)	-0.91 (inactive)	0.661 (inactive)	0.127 (inactive)	0.861	0.0869	0.474	0.0176	0.956
